In the supplement of paper PMC12494721:
Structures can show the parent of a compound that is named as a salt.

Legend:
Conditions in all cases: incubation time: 27 h, anaerobic, 37 °C;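 for the amine columns active = adjusted P below 0.05 in both replicates with a change the same way and a mean fold change under 0.8 or over 1.25; inactive = the rest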
[1] = tested on: Clostridium sporogenes DSM 1664; experiment: growth (OD595) fold change vs plate DMSO controls (fold change (ratio)); higher = more growth
Outline: (§1)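 Shaken 96-well cultures in mGAM, grown anaerobically for 27 h at 37 °C, were read at 595 nm. OD came from blank-subtracted readings, corrected for background with 20 µM compound solutions in water and scaled by a calibration factor of 5. Growth is the fold change versus the plate's median DMSO control. Values average 2 biological replicates, and any fold change above 1.5 is NA.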

Escherichia coli IAI1 [2] = experiment: as above
Outline: as §1

[3] = tested on: Klebsiella aerogenes DSM 30053; experiment: as above
Outline: as §1

[4] = tested on: Ruminococcus gnavus DSM 108212; experiment: as above
Outline: as §1

[5] = tested on: Klebsiella aerogenes DSM 30053; experiment: fold change of Histamine concentration vs plate DMSO controls (fold change (ratio)); higher = more amine produced, active = hit call of the paper (significant change in both replicates, either direction)
Outline: (§2)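 Each value is the fold change relative to DMSO-only wells on the same plate. Four gut bacterial strains were grown anaerobically in mGAM at 37 °C for 27 h in 80 µL wells, starting at OD 0.1 before a 1:1 dilution, with compounds at 20 µM final (sweeteners 50 µM). Whole cultures were extracted with cold acetonitrile/methanol containing 0.1% formic acid, centrifuged, and amines were quantified by LC–triple-quadrupole MS (dynamic MRM) against external calibration curves with within-batch drift correction. Values are means of 2 biological replicates.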

[6] = tested on: Clostridium sporogenes DSM 1664; experiment: fold change of Tryptamine concentration vs plate DMSO controls (fold change (ratio)); higher = more amine produced, active = hit call of the paper (significant change in both replicates, either direction)
Outline: as §2

[7] = tested on: Ruminococcus gnavus DSM 108212; experiment: as above
Outline: as §2

Escherichia coli IAI1 [8] = experiment: fold change of Putrescine concentration vs plate DMSO controls (fold change (ratio)); higher = more amine produced, active = hit call of the paper (significant change in both replicates, either direction)
Outline: as §2

[9] = tested on: Klebsiella aerogenes DSM 30053; experiment: as above
Outline: as §2

Escherichia coli IAI1 [10] = experiment: fold change of Cadaverine concentration vs plate DMSO controls (fold change (ratio)); higher = more amine produced, active = hit call of the paper (significant change in both replicates, either direction)
Outline: as §2

[11] = tested on: Klebsiella aerogenes DSM 30053; experiment: as above
Outline: as §2

[12] = tested on: Ruminococcus gnavus DSM 108212; experiment: fold change of 2-Phenylethylamine concentration vs plate DMSO controls (fold change (ratio)); higher = more amine produced, active = hit call of the paper (significant change in both replicates, either direction)
Outline: as §2

SMILES	growth [1]	growth (Escherichia coli IAI1 [2])	growth [3]	growth [4]	fold change of Histamine concentration [5]	fold change of Tryptamine concentration [6]	fold change of Tryptamine concentration [7]	fold change of Putrescine concentration (Escherichia coli IAI1 [8])	fold change of Putrescine concentration [9]	fold change of Cadaverine concentration (Escherichia coli IAI1 [10])	fold change of Cadaverine concentration [11]	fold change of 2-Phenylethylamine concentration [12]
CC(=O)NS(=O)(=O)c1ccc(NC(=O)c2ccccc2C(=O)O)cc1 [Phthalylsulfacetamide] (20 µM)	0.948	0.995	1.03	0.929	1.04 (inactive)	1.05 (inactive)	1.03 (inactive)	1.03 (inactive)	1.01 (inactive)	1.02 (inactive)	0.992 (inactive)	1.02 (inactive)
CN(C)CCC[C@@]1(c2ccc(F)cc2)OCc2cc(C#N)ccc21 [Escitalopram oxalate] (20 µM)	0.99	0.986	1.11	0.828	1.02 (inactive)	0.971 (inactive)	1.01 (inactive)	1.01 (inactive)	1.02 (inactive)	0.993 (inactive)	1.02 (inactive)	0.965 (inactive)
CC[N+](CC)(CC(=O)Nc1c(C)cccc1C)Cc1ccccc1 [Denatonium benzoate] (20 µM)	0.911	1.2	1.02	1.02	0.934 (inactive)	0.999 (inactive)	0.99 (inactive)	1 (inactive)	0.995 (inactive)	0.91 (inactive)	1 (inactive)	0.945 (inactive)
O=C(O)C[C@H](O)C[C@H](O)/C=C/c1c(C2CC2)nc2ccccc2c1-c1ccc(F)cc1 [Pitavastatin calcium] (20 µM)	1.08	1.01	0.996	1.12	1.03 (inactive)	0.992 (inactive)	0.997 (inactive)	1.01 (inactive)	1.01 (inactive)	1 (inactive)	0.997 (inactive)	1.04 (inactive)
OC[C@@H](O)[C@H](O)[C@@H](O)CO [Xylitol] (50 µM)	1	1.05	1.11	1.12	1.08 (inactive)	1.06 (inactive)	1.06 (inactive)	1.03 (inactive)	1.19 (inactive)	0.916 (inactive)	1.02 (inactive)	1.08 (inactive)
CCOC(=O)n1ccn(C)c1=S [Carbimazole] (20 µM)	0.973	1.11	0.979	1.08	1.04 (inactive)	0.937 (inactive)	1.01 (inactive)	1.09 (inactive)	1.03 (inactive)	0.98 (inactive)	1 (inactive)	1.01 (inactive)
Cc1ncc([N+](=O)[O-])n1C [Dimetridazole] (20 µM)	0.0144	1.02	0.995	0.811	0.868 (inactive)	0.0153 (active)	0.218 (active)	1.05 (inactive)	1.01 (inactive)	1.07 (inactive)	1.01 (inactive)	0.218 (active)
C/C(=C(\CCOC(=O)c1ccccc1)SS/C(CCOC(=O)c1ccccc1)=C(/C)N(C=O)Cc1cnc(C)nc1N)N(C=O)Cc1cnc(C)nc1N [Bisbentiamine] (20 µM)	0.925	0.985	0.994	1.01	1 (inactive)	0.975 (inactive)	0.917 (inactive)	0.998 (inactive)	0.999 (inactive)	1.03 (inactive)	0.983 (inactive)	0.855 (inactive)
N/C(=N\C(=O)c1nc(Cl)c(N)nc1N)NCc1ccccc1 [Benzamil hydrochloride] (20 µM)	0.787	0.962	0.958	0.861	0.932 (inactive)	1.03 (inactive)	0.961 (inactive)	0.807 (inactive)	0.965 (inactive)	1.48 (inactive)	0.991 (inactive)	0.936 (inactive)
Brc1c(NC2=NCCN2)ccc2nccnc12 [Brimonidine L-tartrate] (20 µM)	0.988	1.06	0.999	1.03	0.928 (inactive)	1.07 (inactive)	0.885 (inactive)	0.973 (inactive)	0.971 (inactive)	0.919 (inactive)	1.06 (inactive)	1.05 (inactive)
Cn1c(=O)c2nc[nH]c2n(C)c1=O [Theophylline monohydrate] (20 µM)	1.19	1.11	1.04	1.12	0.952 (inactive)	1.1 (inactive)	1.1 (inactive)	1.24 (inactive)	0.957 (inactive)	0.9 (inactive)	1.02 (inactive)	1.15 (inactive)
CN1[C@@H]2CC[C@H]1C[C@@H](OC(=O)c1c[nH]c3ccccc13)C2 [Tropisetron hydrochloride] (20 µM)	1.14	1	1.14	1.08	0.94 (inactive)	1.01 (inactive)	1.02 (inactive)	0.982 (inactive)	0.952 (inactive)	0.994 (inactive)	1.01 (inactive)	0.957 (inactive)
O=c1[nH]c(=O)n(C2CCCO2)cc1F (stereo unspecified) [Tegafur] (20 µM)	1.08	0.975	1.01	0.933	0.969 (inactive)	1.01 (inactive)	1.06 (inactive)	1.25 (inactive)	1 (inactive)	0.967 (inactive)	1.01 (inactive)	1.03 (inactive)
O=C(OCC(O)CO)c1ccccc1Nc1ccnc2cc(Cl)ccc12 (stereo unspecified) [Glafenine hydrochloride] (20 µM)	1.08	0.957	0.977	0.831	1.01 (inactive)	0.965 (inactive)	1.03 (inactive)	0.998 (inactive)	0.999 (inactive)	0.998 (inactive)	1.01 (inactive)	1.04 (inactive)
O=C(O)c1cc(=O)c2ccccc2o1 [Chromocarb] (20 µM)	0.945	0.984	0.99	0.957	1.02 (inactive)	1.01 (inactive)	0.989 (inactive)	1.01 (inactive)	0.998 (inactive)	0.983 (inactive)	0.979 (inactive)	0.974 (inactive)
Nc1nc(=O)[nH]cc1F [Flucytosine] (20 µM)	1.01	0.897	0.986	1.03	1.07 (inactive)	0.924 (inactive)	0.987 (inactive)	0.875 (inactive)	1.02 (inactive)	0.968 (inactive)	0.979 (inactive)	1.01 (inactive)
CC(C(=O)O)c1ccc(C(=O)c2ccccc2)s1 (stereo unspecified) [Tiaprofenic acid] (20 µM)	0.955	1.1	0.987	1.16	0.995 (inactive)	0.993 (inactive)	1.04 (inactive)	1.08 (inactive)	1.01 (inactive)	0.966 (inactive)	0.988 (inactive)	1.07 (inactive)
Cc1onc(-c2ccccc2Cl)c1C(=O)N[C@@H]1C(=O)N2[C@@H]1SC(C)(C)[C@@H]2C(=O)O [Cloxacillin sodium salt] (20 µM)	0	1.02	1.08	0.171	0.987 (inactive)	0.0211 (active)	0.0749 (active)	0.997 (inactive)	1.02 (inactive)	0.999 (inactive)	1.02 (inactive)	0.0503 (active)
O=C(Oc1ccccc1)c1ccccc1O [Phenyl salicylate] (20 µM)	1.08	0.961	0.971	1.04	1.09 (inactive)	1.12 (inactive)	1.08 (inactive)	1.03 (inactive)	0.942 (inactive)	0.916 (inactive)	1 (inactive)	1.13 (inactive)
OCCN1CCN(CCCN2c3ccccc3Sc3ccc(C(F)(F)F)cc32)CC1 [Fluphenazine dihydrochloride] (20 µM)	1.03	1.13	1.05	0.85	0.925 (inactive)	1.22 (inactive)	0.878 (inactive)	1.09 (inactive)	0.982 (inactive)	1.11 (inactive)	1.03 (inactive)	0.869 (inactive)
CCOC(=O)C(C)(N)Cc1cc(I)c(Oc2cc(I)c(O)c(I)c2)c(I)c1 (stereo unspecified) [Etiroxate hydrochloride] (20 µM)	1.06	1.02	1.02	1.14	1.04 (inactive)	1.03 (inactive)	0.923 (inactive)	0.951 (inactive)	0.99 (inactive)	0.958 (inactive)	1 (inactive)	1.01 (inactive)
CCc1cc(C(N)=S)ccn1 [Ethionamide] (20 µM)	1.09	1.05	1.03	0.995	0.962 (inactive)	1 (inactive)	1.02 (inactive)	1.05 (inactive)	1 (inactive)	1 (inactive)	1.02 (inactive)	1.01 (inactive)
c1cnc(N2CCN(Cc3ccc4c(c3)OCO4)CC2)nc1 [Piribedil] (20 µM)	0.986	1	1.07	0.998	0.934 (inactive)	1.18 (inactive)	1.02 (inactive)	1.03 (inactive)	0.971 (inactive)	0.962 (inactive)	0.996 (inactive)	0.991 (inactive)
